Shown are actives, neighbours in structure and some others; about 12% of the full set was active somewhere.
CHX counter: Cycloheximide Counterscreen for Small Molecule Inhibitors of Shiga Toxin; max response, %; AID 2314, 2010; cell reporter, cycloheximide protein synthesis inhibition counterscreen; 12% of 300,000 active; in the data active means max response mostly above about 13%, no sharp cut-off; inactive means mostly below about 14%; further: read at 38.3 µM for the half of the compounds with a filed dose
Shiga inhibitor: A qHTS for Small Molecule Inhibitors of Shiga Toxin. Vero cells, Shiga toxin protein synthesis inhibition reporter. inhibition, % at 38.7 µM. 9.2% of 290,000 active. AID 2315, 2010; in the data active means inhibition mostly above about 28%, no sharp cut-off; inactive means mostly below about 43%
FMDV antiviral: High Throughput Screening for Foot and Mouth Disease Virus Antivirals; FMDV antiviral cell-based qHTS; Potency, µM (top dose mostly 57.9 µM), most hits filed as inhibitors; 1.2% of 410,000 active; AID 1159524, 2015; calls by dose curve; tested in HEK293T cells; further: read-out not given here; nearly all actives have a fitted effect of over 45% in size
Sm TGR inh: qHTS Assay for the Inhibitors of Schistosoma Mansoni Peroxiredoxins. Schistosoma mansoni thioredoxin glutathione reductase (TGR), Q962Y6. purified TGR, DTNB reduction, TNB absorbance 405 nm. Potency, µM (series often up to 114 µM), hits mostly inhibitors. 3% of 360,000 active; active means well fitted inhibition curve with a large enough effect; inconclusive means small, poorly fitted or top-dose-only effect; inactive means no such curve, though single readings can be large or run the other way; further: nearly all actives have a fitted effect of over 60% in size
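First, TGR (20 nM dispensed) and NADPH were mixed with compound. Second, a 15 min room-temperature incubation followed. Third, further NADPH and then DTNB were added to start the reaction. Finally, TNB absorbance was monitored kinetically.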
Large screens that a line does not name were inactive.

CC(C)C1N=C(c2ccc3c(c2)OCO3)CC(c2ccccc2O)N1 (stereo not given)	CHX counter 39, Shiga inhibitor 79
CCn1c(SCC(=O)Nc2ccc(C(C)=O)cc2)nc2ccccc21	CHX counter 41.8, Shiga inhibitor 107.1
CCC1(C2CCN(C(=O)c3ccccc3C)CC2)NC(=O)N(CCc2scnc2C)C1=O (stereo not given)	none (no result: CHX counter, Shiga inhibitor, Sm TGR inh)
COc1ccc(OC)c(-c2csc(NC(=O)c3ccc(F)cc3)n2)c1	none
CCC(Cc1ccccc1)NC(=O)CN1C(=O)COc2ccc(S(=O)(=O)N3CCCCCC3)cc21 (stereo not given)	none (no result: CHX counter, Shiga inhibitor)
CC(C)(C)c1ccc(OCc2nnc(-c3ccccc3)o2)cc1	none (no result: CHX counter, Shiga inhibitor)
COc1ccc(NC(=O)CN(C)C(=O)CCCc2nc3ccccc3s2)cc1	none (no result: CHX counter, Shiga inhibitor)
COc1ccc(F)cc1S(=O)(=O)Nc1ccc2c(c1)CCCN2C(=O)c1cccs1	none (no result: CHX counter, Shiga inhibitor)
N/C(=N\OC(=O)c1cccs1)c1ccc(Cl)cc1	CHX counter 55, Shiga inhibitor 135
COc1ccc(C(=O)C[n+]2cn(C(F)F)c3ccccc32)c(F)c1	Sm TGR inh 10µM
COc1ccc(C(=O)N2CCC[C@@]3(CCN(CC(C)C)C3)C2)cc1	none (no result: CHX counter, Shiga inhibitor, Sm TGR inh)
Clc1ncccc1-c1nnn(-c2ccccc2)n1	CHX counter 50, Shiga inhibitor 56
O=C1CC(N2CCOCC2)=NN1c1ccc([N+](=O)[O-])cc1	CHX counter 18.0
COc1ccc(-n2ncc3c(NCc4cccnc4)ncnc32)cc1	CHX counter 52, Shiga inhibitor 86
O=C(Nc1ccc(N2CCCC2)cc1)c1cccc(Cl)c1Cl	CHX counter 24.5, Shiga inhibitor 71.0
CN(C)c1ccc(-c2ccc(C3C4C=CCCC4(C)C(=O)N3Cc3ccccc3)c(F)c2)cc1 (stereo not given)	none (no result: FMDV antiviral, Sm TGR inh)
CN=c1scc(-c2ccccc2F)n1/N=C(\C)c1cccnc1	CHX counter 48, Shiga inhibitor 149
COc1cc(OC)cc(C(=O)Nc2c(C)nn(-c3ccccc3)c2C)c1	none
CCn1ccnc1CNC(=O)c1ccc2oc(CCCc3ccccc3)nc2c1	CHX counter 19, Shiga inhibitor 32
CC1CCN(CC2CCN(C(=O)NCc3ccccc3)CC2)CC1	none (no result: CHX counter, Shiga inhibitor)
O=C(Nc1ccc2[nH]ccc2c1)c1ccc(F)cc1	CHX counter 13.4
Cc1ccoc1C(=O)Nc1cccc2ccccc12	CHX counter 31
O=C(CNC(=O)c1ccccc1Cl)Nc1ccc(F)cc1	CHX counter 19
O=C(NC1CCCC1)c1cc2c(ccc3ccccc32)o1	CHX counter 44, Shiga inhibitor 60
Cc1ccc(SC(=O)COc2ccccc2C)cc1	Sm TGR inh 11µM
C/C(=N\Nc1ccc(Cl)c(C(=O)O)c1)c1ccc[nH]1	CHX counter 50.9, Shiga inhibitor 157.4, Sm TGR inh inconclusive
COc1ccc(S(N)(=O)=O)cc1C(=O)OCC(=O)Nc1sccc1C#N	none (no result: CHX counter, Shiga inhibitor, Sm TGR inh)
CC(=O)Nc1nc(-c2ccc(Cl)cc2)nc(C)c1C(C)=O	CHX counter 21, Shiga inhibitor 18
CCOC(=O)c1[nH]c(C)c(C(=O)NCCC2=CCCCC2)c1C	none
CCC(C)[C@@H](N)C(=O)N/N=C/c1ccc2ncccc2c1 (stereo not given in full)	none
CCCn1c(SCC(=O)N2CCc3ccccc32)nnc1-c1ccco1	none
CC(=O)Nc1ccc(C)cc1-c1nc2ccccc2n(CC(=O)Nc2cc(Cl)ccc2C)c1=O	none (no result: CHX counter, Shiga inhibitor)
COc1cc(Nc2nc3c(S(=O)(=O)c4ccc(C)c(C)c4)nnn3c3ccsc23)cc(OC)c1	none (no result: CHX counter, Shiga inhibitor)
COc1ccc(CNC(=O)Cn2c(=O)ccc3cc(S(=O)(=O)N4CCCC4)ccc32)cc1	none (no result: CHX counter, Shiga inhibitor)
Cc1nn(C)c(C)c1S(=O)(=O)N1CCC(C(=O)Nc2ccc3c(c2)OCCO3)CC1	Shiga inhibitor 81
COc1ccc(CCNC(=O)Cn2cnc3c(cnn3C(C)(C)C)c2=O)cc1OC	none
CCOC(=O)c1c(S(=O)(=O)N2CCCC(C(=O)Nc3ccc(C)cc3C)C2)c(C)n(CC)c1C (stereo not given)	none (no result: CHX counter, Shiga inhibitor)
Cc1cc(C)nc(SCC(=O)c2ccc(F)cc2F)n1	CHX counter 20 (no result: Shiga inhibitor)
CCOc1ccccc1-c1noc(CSc2nnc(-c3ccncc3)n2-c2ccc(F)cc2)n1	none (no result: CHX counter, Shiga inhibitor)
Cc1nn(C(=O)c2cc3sccc3[nH]2)c(C)c1C	CHX counter 43, Shiga inhibitor 92 (no result: FMDV antiviral)
Cc1cccc(NC(=O)c2cccc(OC(=S)N3CCOCC3)c2)c1	none
CCCSc1ccccc1C(=O)N1CCN(C(=O)c2ccco2)CC1	none
CC(C)(C)n1ncc2c(=O)n(CC(=O)NCCc3ccccc3)cnc21	CHX counter 21, Shiga inhibitor 61
O=C(CSCC(=O)N1CCOCC1)Nc1nc(-c2ccc3c(c2)OCO3)cs1	CHX counter 33
Cn1c2ccccc2c2cc(/C=N/NC(=O)c3ccccc3F)ccc21	CHX counter 41.1, Shiga inhibitor 78.7
O=C1CN(C(=O)c2ccc(S(=O)(=O)N3CCCC3)cc2)C(c2ccccc2)c2cc(Br)ccc2N1 (stereo not given)	none (no result: CHX counter, Shiga inhibitor)
CCSC1=NC2(CCN(C(=O)NC3CCCCC3)CC2)N=C1c1ccc(Cl)cc1	none (no result: CHX counter, Shiga inhibitor)
CCN1CCCC1CNC(=O)c1cnn(-c2nccc(-c3cccs3)n2)c1C1CC1 (stereo not given)	none (no result: CHX counter, Shiga inhibitor, Sm TGR inh)
CCn1c2ccccc2c2cc(NC(=O)C(=O)N3CCOCC3)ccc21	CHX counter 35.2, Shiga inhibitor 85.6
Cc1cc(=O)n(CC(=O)NC(C)c2ccccc2)c2c1c(C)nn2-c1cccc(F)c1 (stereo not given)	none (no result: CHX counter, Shiga inhibitor)
CCOc1ccc(NCc2cccn2-c2nnc(N3CCC(C(=O)NCCc4ccc(OCC)c(OCC)c4)CC3)s2)cc1	FMDV antiviral inconclusive (no result: CHX counter, Shiga inhibitor)
O=C(Nc1nn[nH]n1)c1cccc(Oc2ccccc2)c1	none
CC(C)Nc1nc(Cl)nc(N(C#N)CN2C(=O)c3ccccc3S2(=O)=O)n1	FMDV antiviral inconclusive, Sm TGR inh 20µM
O=C(Nn1cnc2ccccc2c1=O)c1ccccc1Cl	CHX counter 17 (no result: FMDV antiviral)
COc1ccc(C(NC(=O)c2ccco2)c2ccc(OC)c(OC)c2)cc1 (stereo not given)	none
Cc1cccc(-c2cccc(NC(=O)C3CCCN(C(=O)c4ocnc4C)C3)c2)c1 (stereo not given)	CHX counter 29.0, Shiga inhibitor 40.0
CCOC(=O)NC(C(Cl)(Cl)Cl)S(=O)(=O)c1ccccc1 (stereo not given)	CHX counter 18, Shiga inhibitor 50, FMDV antiviral inconclusive, Sm TGR inh 25µM
Cc1ccccc1OCC(=O)Nc1ccccc1-c1ccccc1	CHX counter 18, Shiga inhibitor 42
Cc1ccc(CNC(=O)Nc2cn(CC(C)C)c(=O)c3ccccc23)cc1	none (no result: CHX counter, Shiga inhibitor)
COC1=C/C(=C/c2c(N)n3nc(-c4ccc(C)cc4)sc3nc2=O)C=CC1=O	CHX counter 54.5, Shiga inhibitor 76.2
NC(=O)c1c(NC(=O)c2ccccc2)sc2c1CCc1ccccc1-2	CHX counter 21
Cc1cc(/C=N/NC(=O)c2cccc(F)c2)c(C)n1-c1ccccc1	none
OCC1CCCN(c2nc3cc4c(cc3cc2CNCc2cccc(C(F)(F)F)c2)OCO4)C1 (stereo not given)	none (no result: CHX counter, Shiga inhibitor, Sm TGR inh)
CCCN1C(=O)C(Cc2nc3ccccc3c(=O)n2-c2cccc(C)c2)c2ccccc21 (stereo not given)	none (no result: CHX counter, Shiga inhibitor)
O=C(NC1CCCC1)c1cn(C2CCCN(Cc3ccc4c(c3)OCCO4)C2)nn1 (stereo not given)	none (no result: CHX counter, Shiga inhibitor, Sm TGR inh)
CN(C(=S)NC(=O)c1ccc(F)cc1)C1CCCCC1	CHX counter 19.3
Cc1ccc(NC(=O)c2ccc(CN3CC(=O)N4CCCCC4C3=O)cc2)cc1C (stereo not given)	none (no result: CHX counter, Shiga inhibitor)

High-throughput results: PubChem BioAssay, National Center for Advancing Translational Sciences (NCATS)
